Laboratory results: PubChem BioAssay AID1732 (National Center for Advancing Translational Sciences (NCATS), 2009)
This is one part of the list. Inconclusive results are not listed. The call rests on the fitted dose curve; in most records, active means well fitted inhibition curve with a large enough effect; inconclusive means small, poorly fitted or top-dose-only effect, or effect the other way, or another doubt; inactive means no such curve, though single readings can be large or run the other way.

target: Dual specificity mitogen-activated protein kinase kinase 1 (Homo sapiens) (UniProt Q02750); assay: Assay for Inhibitors of the ERK Signaling Pathway using a Homogeneous Screening Assay: MEK Inhibition; details: series mostly up to 76.9 µM; activity change, negative = inhibition: at the top concentration
Sequence (Q02750 whole entry, looked up): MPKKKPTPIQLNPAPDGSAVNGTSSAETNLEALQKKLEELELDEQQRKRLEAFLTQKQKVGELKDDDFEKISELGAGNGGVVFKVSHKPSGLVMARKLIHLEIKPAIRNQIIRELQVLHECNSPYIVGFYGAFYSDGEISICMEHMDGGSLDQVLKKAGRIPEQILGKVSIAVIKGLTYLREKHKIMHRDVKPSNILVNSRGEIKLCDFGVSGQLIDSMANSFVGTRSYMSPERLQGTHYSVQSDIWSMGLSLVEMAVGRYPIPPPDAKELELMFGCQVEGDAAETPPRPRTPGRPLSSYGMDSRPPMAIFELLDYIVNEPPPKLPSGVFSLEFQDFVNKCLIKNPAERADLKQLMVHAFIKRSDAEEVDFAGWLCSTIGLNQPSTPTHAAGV
Description: qHTS Assay for Inhibitors of the ERK Signaling Pathway using a Homogeneous Screening Assay
NIH Chemical Genomics Center [NCGC]
NIH Molecular Libraries Screening Centers Network [MLSCN]
Assay Submitter (PI): Dr. Wei Zheng, NCGC/NIH
The Ras/extracellular-signal-regulated kinase (ERK) mitogen activated protein (MAP) kinase signaling pathway (ERK1/2 cascade) plays is a key role in transmitting signals from the cell surface to the nucleus (Nishida and Gotoh 1993; Chang and Karin, 2001). The cascade is initiated by the small G-protein Ras, which recruits Raf […], where activation occurs. Alternatively, this pathway can be activated by elevating intracellular cAMP.
Activation of the ERK pathway is essential in increased cell division and cell survival. Sustained and constitutive activation of the ERK pathway, however, has been linked to uncontrolled cell proliferation, increased cell survival, and tumor progression. Thus, the ERK has been as an attractive target for cancer chemotherapy in the past few years (Sebolt-Leopold and Herrera, 2004). Given its physiological and pathological importance, assessment of ERK phosphorylation has been broadly performed in both basic research and drug discovery. Most assays for the measurement of ERK phosphorylation use the antibody-based detection methods, such as western blot and ELISA. These assays require multiple reagent additions with cell wash steps and are not suitable for high-throughput screening.
The current cell-based ERK phosphorylation assay was performed using AlphaScreen platform. AlphaScreen is a two bead-based proximity-dependent chemical energy transfer luminescent assay platform. The assay reagents (ERK SureFire(TM) kit) were supplied from TGR BioSciences (Australia). […]
The HTRF kinase assay (components supplied as kit by Cisbio) was chosen for the EGFR and EGFR mutant enzyme assays that applied the time resolved fluorescence resonance energy transfer (TR-FRET) principle. […]

Activity change, negative = inhibition, inactive:
CCCNc1ncnc2sc(C)c(C)c12 -6.81%
O=[N+]([O-])c1ccccc1N/N=C1\CCc2ccccc21 -2.01%
CN(C)c1cc2c(Nc3ccc4c(cnn4Cc4ccccc4)c3)ncnc2cn1 -11.3%
